Consider 78 molecules from the supplement of paper PMC8183993.

Several values for one entry are separate records, joined by “and”; a condition that tells them apart may be missing. Equal values may be shown once. Where a name gives a salt, the structure may show the parent alone. ± gives the standard deviation of the averaged measurements. The full ranking holds about 3,100 compounds; the median of “mean cytoplasmic OPP incorporation (global translation) relative to DMSO” is about 100, and the lowest 2% start at about 56. This excerpt belongs to a sample that is enriched for the lowest values.

This test has as its system U2OS. The test can be described thus: mean cytoplasmic OPP incorporation (global translation) relative to DMSO (% of DMSO); higher = more protein synthesis. The note with it: 10 µM; 24 h. As to the method:
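Primary image-based screen in U2OS cells: compounds at 10 uM for 24 h, then a 1 h o-propargyl-puromycin (OPP) pulse, click labelling, and high-throughput microscopy. Mean cytoplasmic OPP intensity and nuclei count were normalised to DMSO wells within each plate (DMSO = 100) and averaged over triplicate plates.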
With `O=C(O)Cc1nn(Cc2ccc(Br)cc2F)c(=O)c2ccccc12` [Statil], the “mean cytoplasmic OPP incorporation” value is 98.2.
Then `Cc1ccc(NC(=O)c2ccc(CN3CCN(C)CC3)cc2)cc1Nc1nccc(-c2cccnc2)n1` [Imatinib Mesylate], with 130; and `Cc1ccc(NC(=O)c2ccc(CN3CCN(C)CC3)cc2)cc1Nc1nccc(-c2cccnc2)n1` [Imatinib mesylate], with 121 ± 11.
`Cc1cc(NC(=O)c2cccc(NC(=O)/C=C/CN(C)C)c2)ccc1Nc1nccc(-c2cccnc2)n1`: the “mean cytoplasmic OPP incorporation” value came out at 96.1.
Regarding `Cc1ccc(NC(=O)c2ccc(CN3CCN(C)CC3)cc2)cc1Nc1nccc(-c2cccnc2)n1` [Imatinib], the “mean cytoplasmic OPP incorporation” value was 120.
The result for `Nc1ccccc1NC(=O)c1ccc(CNC(=O)OCc2cccnc2)cc1` [Entinostat (MS-275, SNDX-275)] reads 23.5; that for `COc1ccc(C(=O)NCc2cccnc2)cc1C(=O)NCc1cccnc1` [Picotamide monohydrate], 98.8.
In the case of `Cc1ccc(NC(=O)c2ccc(CN3CCN(C)CC3)cc2)cc1Nc1nccc(-c2cccnc2)n1` [Imatinib (STI571)], the “mean cytoplasmic OPP incorporation” value worked out at 124.
For `Nc1ccccc1NC(=O)c1ccc(CNc2nccc(-c3cccnc3)n2)cc1` [Mocetinostat (MGCD0103)], the “mean cytoplasmic OPP incorporation” value was 35.5.
On to `CC(=O)Nc1ccc(C(=O)Nc2ccccc2N)cc1`, for which the “mean cytoplasmic OPP incorporation” value amounted to 57.3 ± 33.
The result for `O=c1nc2ccccc2c2n1CC(CN1CCN(c3ccccc3)CC1)N2` (stereo not drawn) reads 101; that for `O=C(O)c1ccccc1Nc1cccc2c1C(=O)c1cccc(Nc3ccccc3C(=O)O)c1C2=O`, 113; that for `O=C(Cc1ccccc1)Nc1nc2ccc(Cl)cc2c2nc(-c3ccco3)nn12`, 104.
The result for `CC(C)CC(NC(=O)OCC1c2ccccc2-c2ccccc21)C(=O)O` (stereo not drawn) reads 109.
Then `Brc1ccc(C2CN3CCSC3=N2)cc1` [L-p-Bromotetramisole oxalate], with 94.5; and `CCOC(=O)C=Cc1ccc(O)c(OC)c1` [Ferulic acid ethylester], with 103.
For `COCC[n+]1c2c(n(Cc3cnccn3)c1C)C(=O)c1ccccc1C2=O`, the “mean cytoplasmic OPP incorporation” value worked out at 35.
The result for `CC(C)NCC(O)COc1ccccc1-n1cccc1` (stereo not drawn) [Isamoltane hemifumarate] reads 94.6; that for `Nc1c(O)cc(O)cc1C=Cc1ccc(O)cc1` [Aminoresveratrol sulfate], 100.
For `CCC(=O)NC1CCc2cccc(OC)c2C1` (stereo not drawn), the “mean cytoplasmic OPP incorporation” value stood at 101.
With `O=S1(=O)c2cccc3cccc(c23)N1CCCN1CCN(c2ccc(F)cc2)CC1` [Fananserin], the “mean cytoplasmic OPP incorporation” value was 103.
The result for `CCCOC(=O)c1cc(O)c(O)c(O)c1` [N-Propyl gallate] reads 123.
The result for `Cc1c(CN2CCN(C(=O)[C@H](C)O)CC2)sc2c(N3CCOCC3)nc(-c3cnc(N)nc3)nc12` [Apitolisib (GDC-0980, RG7422)] reads 50.7.
As for `CS(=O)(=O)N1CCN(Cc2cc3nc(-c4cccc5[nH]ncc45)nc(N4CCOCC4)c3s2)CC1` [Pictilisib (GDC-0941)], the “mean cytoplasmic OPP incorporation” value is 73.8.
The result for `COc1ccc(-c2nc(N3CCOCC3)c3sc(CN(C)c4ncc(C(=O)NO)cn4)cc3n2)cn1` reads 86.6; that for `Cc1cc(Cc2cc(C)cc(C(C)(C)C)c2O)c(O)c(C(C)(C)C)c1`, 103; that for `CC1(C)S[C@@H]2[C@H](NC(=O)Cc3ccccc3)C(=O)N2[C@H]1C(=O)O` [Benzathine benzylpenicillin], 104.
The result for `Cc1cc(C(=O)NNCc2ccccc2)no1` [Isocarboxazid] reads 106; that for `CC1(C)S[C@@H]2[C@H](NC(=O)Cc3ccccc3)C(=O)N2[C@H]1C(=O)O` [Benzylpenicillin sodium], 80.8; that for `CC1(C)OC2=C(C(=O)c3ccccc3C2=O)[C@H](NCc2ccccc2)[C@@H]1O`, 38.9.
Regarding `CC(C)Oc1ccc(-c2c[nH]cc2CN(C)CCN)cc1`, the “mean cytoplasmic OPP incorporation” value came to 100.
Consider `CC(CCCCC(=O)Nc1ccc(C(F)(F)F)cc1)NCCc1cnc[nH]1` (stereo not drawn) [HTMT dimaleate], for which the “mean cytoplasmic OPP incorporation” value amounted to 100.
The result for `CC1(C)Oc2ccc(C#N)cc2[C@H](N2CCCC2=O)[C@H]1O` [Cromakalim] reads 98.1; that for `FC(F)(F)c1cc(COC2CCCNC2c2ccccc2)cc(C(F)(F)F)c1` [L-733,060 hydrochloride], 108; that for `CCC(C)[C@H](NS(=O)(=O)c1cccc2ccccc12)C(=O)N[C@H](C=O)Cc1c[nH]c2ccccc12` (stereo partly drawn), 102.
Then `COc1ccc2cc3[n+](cc2c1OC)CCc1cc2c(cc1-3)OCO2` [Berberine HCl], with 106; and `C[n+]1cc2c3c(ccc2c2ccc4cc5c(cc4c21)OCO5)OCO3` [Sanguinarine chloride], with 42.4.
The result for `O=c1[nH]c2cc(Cl)ccc2c(O)c1-c1cccc(Oc2ccccc2)c1` reads 103; that for `O=C1NC(=O)c2c1c(-c1ccccc1)cc1[nH]c3ccc(O)cc3c21`, 51.8; that for `CS(=O)(=O)CCNCc1nc(-c2ccc3ncnc(Nc4ccc(OCc5cccc(F)c5)c(Cl)c4)c3c2)cs1`, 102.
Consider `N#Cc1cc2c(OCC(O)CN3CCN(C(c4ccccc4)c4ccccc4)CC3)cccc2[nH]1` (stereo not drawn), for which the “mean cytoplasmic OPP incorporation” value amounted to 107.
Take `CCN(CC)CCCC(C)Nc1ccnc2cc(Cl)ccc12` (stereo not drawn) [Chloroquine]: the “mean cytoplasmic OPP incorporation” value came to 107.
Then `CCN(CC)CCCC(C)Nc1c2ccc(Cl)cc2nc2ccc(OC)cc12` (stereo not drawn) [Quinacrine dihydrochloride dihydrate], with 29.5; and `CCN(CCO)CCCC(C)Nc1ccnc2cc(Cl)ccc12` (stereo not drawn) [Hydroxychloroquine sulfate], with 102.
`CCN(CC)CCCC(C)Nc1ccnc2cc(Cl)ccc12` (stereo not drawn) [Chloroquine diphosphate]: the “mean cytoplasmic OPP incorporation” value came out at 105.
Then `CCN(CCO)CCCC(C)Nc1ccnc2cc(Cl)ccc12` (stereo not drawn) [Hydroxychloroquine], with 93; and `O=C(CCCCCCC(=O)NO)NO` [Suberoyl bis-hydroxamic acid], with 88.4; and `C[C@H](CCC(=O)NCC(=O)O)[C@H]1CC[C@H]2[C@@H]3CC[C@@H]4C[C@H](O)CC[C@]4(C)[C@H]3C[C@H](O)[C@]12C` [Glycodeoxycholic acid], with 102.
On to `CCC(=O)N1CCN(c2ccc(-n3c(=O)ccc4cnc5ccc(-c6cnc7ccccc7c6)cc5c43)cc2C(F)(F)F)CC1` [Torin 1], for which the “mean cytoplasmic OPP incorporation” value was found to be 73.
Turning to `Nc1ccc(-c2ccc3ncc4ccc(=O)n(-c5cccc(C(F)(F)F)c5)c4c3c2)cn1` [Torin 2], the “mean cytoplasmic OPP incorporation” value worked out at 67.6 ± 3.6.
Then `COc1ccc(-c2ccc3ncc4c(c3c2)n(-c2ccc(N3CCNCC3)c(C(F)(F)F)c2)c(=O)n4C)cn1`, with 33.4 ± 16; and `CCN(CC)CCNC(=O)c1c(C)[nH]c(/C=C2\C(=O)Nc3ccc(Cl)cc32)c1C`, with 124.
The result for `Cc1nnc(-c2ccc3occ(-c4ccc([S+](C)[O-])cc4)c3c2)o1` (stereo not drawn) reads 105; that for `CCCCC[C@H](O)/C=C/C=C\CCCCCCCC(=O)O` [13(S)-Hydroxy-9Z,11E-octadecadienoic acid], 99.3.
Then `CC(/C=C/C(=O)NO)=C\[C@@H](C)C(=O)c1ccc(N(C)C)cc1` [Trichostatin A], with 66.2 ± 33; and `CN1CCCN(C(=O)c2cccc(-c3ccc(/C=C4/C(=O)Nc5ccc(Cl)cc54)o3)c2)CC1`, with 55.4; and `CN1CCN(C(=O)c2nc3ccc(Cl)cc3[nH]2)CC1`, with 81.1.
Turning to `Cc1[nH]c(/C=C2\C(=O)Nc3ccc(S(=O)(=O)N(C)c4cccc(Cl)c4)cc32)c(C)c1C(=O)N1CCN(C)CC1`, the “mean cytoplasmic OPP incorporation” value was 88.9.
Regarding `NCCCCCc1c[nH]cn1` [Impentamine dihydrobromide], the “mean cytoplasmic OPP incorporation” value was determined as 99.3.
For the molecule `Cc1cc(C)c(S(=O)(=O)Nc2ccccc2C(F)(F)F)c(C)c1`, the “mean cytoplasmic OPP incorporation” value worked out at 97.3.
Then `O=C(Nc1ccccc1-c1cn2c(CN3CCNCC3)csc2n1)c1cnc2ccccc2n1`, with 48.8.
For `Cc1cc(C(=O)O)sc1C(N)C(=O)O` (stereo not drawn), the “mean cytoplasmic OPP incorporation” value is 104.
Consider `COC(=O)[C@@H](N)CSC/C=C(\C)CC/C=C(\C)CCC=C(C)C` [S-Farnesyl-L-cysteine methyl ester], for which the “mean cytoplasmic OPP incorporation” value stood at 95.9.
Then `CSc1ccc(/C=C2/C(C)=C(CC(=O)O)c3cc(F)ccc32)cc1` [Sulindac Sulfide], with 104; and `NS(=O)(=O)c1ccc(NC(=O)Nc2ccc(F)cc2)cc1`, with 98.7.
As to `Nc1nc(Nc2ccc(S(N)(=O)=O)cc2)nn1C(=O)c1c(F)cccc1F`, the “mean cytoplasmic OPP incorporation” value turned out to be 50.1.
For `COc1ccc(CCN2CCN(CCCc3ccccc3)CC2)cc1OC`, the “mean cytoplasmic OPP incorporation” value was 111.
For `CCN(C(=O)CO)[C@H]1CN(/C(=N\C#N)Nc2cccc(OC(F)F)c2)N=C1c1ccc(Cl)c(Cl)c1`, the “mean cytoplasmic OPP incorporation” value is 107.
Take `CCCCCCCCOC(=O)/C=C/c1ccc(O)c(O)c1` [n-Octyl caffeate]: the “mean cytoplasmic OPP incorporation” value was 88.9.
Take `NC(N)=NCCC[C@H](NC(=O)[C@@H]1CCCN1C(=O)[C@H](N)Cc1ccccc1)C(=O)CCl`: the “mean cytoplasmic OPP incorporation” value is 99.7.
The result for `O=C(O)Cc1ccc(OCCNC[C@H](O)c2ccccc2)cc1` [ZD 2079 hydrochloride] reads 103.
The result for `Cc1cc(I)ccc1Nc1c(C(=O)NOCC2CC2)cc(F)c(F)c1F` reads 97.5.
Turning to `CCCC[C@@H](C=O)NC(=O)[C@H](CC(C)C)NC(=O)OCc1ccccc1` [Calpeptin], the “mean cytoplasmic OPP incorporation” value is 106 ± 7.2.
Regarding `CC(C)C[C@@H](C=O)NC(=O)[C@H](CC(C)C)NC(=O)[C@H](CC(C)C)NC(=O)OCc1ccccc1`, the “mean cytoplasmic OPP incorporation” value was 91.4 and 56.1.
Then `CC(NC(=O)C(Cc1ccccc1)NC(=O)OCc1ccccc1)C(=O)CF` (stereo not drawn), with 101; and `C[C@H](CC[C@@H]1OC1(C)C)[C@H]1CC[C@H]2[C@@H]3CC=C4C[C@@H](O)CC[C@]4(C)[C@H]3CC[C@]12C` [24(S),25-Epoxycholesterol], with 112; and `Cc1ccc(NC(=O)C(C)C)cc1C1CCN(Cc2ccc(Oc3ccc(F)c(F)c3)cc2)CC1`, with 108.
For `CC[C@H](C)[C@H](N)C1=N[C@H](C(=O)N[C@@H](CC(C)C)C(=O)N[C@H](CCC(=O)[O-])C(=O)N[C@H](C(=O)N[C@H]2CCCCNC(=O)[C@H](CC(N)=O)NC(=O)[C@@H](CC(=O)[O-])NC(=O)[C@H](Cc3cnc[nH]3)NC(=O)[C@@H](Cc3ccccc3)NC(=O)[C@H]([C@@H](C)CC)NC(=O)[C@@H](CCCN)NC2=O)[C@@H](C)CC)CS1.[Zn+2]` [Bacitracin zinc], the “mean cytoplasmic OPP incorporation” value was found to be 107.
